# PubChem BioAssay AID1851 (National Center for Advancing Translational Sciences (NCATS), 2009)
# Where “and” joins values, the source holds several entries; their conditions need not be identical. Equal values may be shown once. Among all 16,000 compounds or so, about 4,000 (25%) were called active. Not shown: some 26% with an inconclusive outcome. The call rests on the fitted dose curve; in most records, active means well fitted curve in the direction sought with a large enough effect; inconclusive means small, poorly fitted or top-dose-only effect, or effect the other way; inactive means no such curve, though single readings can be large or run the other way. Not all results are given here.
# Target: Cytochrome P450 2C9 (Homo sapiens) (UniProt P11712)
# Sequence (P11712 whole entry, looked up): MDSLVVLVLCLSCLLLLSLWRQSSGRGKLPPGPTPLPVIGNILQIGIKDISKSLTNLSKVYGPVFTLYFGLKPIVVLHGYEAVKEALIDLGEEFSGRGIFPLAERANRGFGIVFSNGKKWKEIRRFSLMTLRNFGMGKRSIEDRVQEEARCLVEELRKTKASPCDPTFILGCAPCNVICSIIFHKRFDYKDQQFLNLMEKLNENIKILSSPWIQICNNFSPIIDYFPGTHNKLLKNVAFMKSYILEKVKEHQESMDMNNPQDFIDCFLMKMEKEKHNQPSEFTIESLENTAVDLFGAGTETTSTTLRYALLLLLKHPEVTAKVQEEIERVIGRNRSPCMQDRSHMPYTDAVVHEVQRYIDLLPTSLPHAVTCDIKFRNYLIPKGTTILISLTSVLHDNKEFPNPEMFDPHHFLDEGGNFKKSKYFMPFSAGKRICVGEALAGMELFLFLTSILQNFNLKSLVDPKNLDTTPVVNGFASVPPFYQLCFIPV
# Assay: Cytochrome panel assay with activity outcomes
# Settings: recombinant CYP, pro-luciferin dealkylation, luminescence, p450-cyp2c9; series mostly up to 57.1 µM
# On the % scale 0 is the no-effect control and ±100 the full control effect.
SMILES,"activity, negative = inhibition",AC50
O=c1c(O)c(-c2cc(O)c(O)c(O)c2)oc2cc(O)cc(O)c12,–,12.6 µM (active) and 10 µM (active)
O=C(CCCN1CCC(n2c(=O)[nH]c3ccccc32)CC1)c1ccc(F)cc1,inactive,–
C=CCN1C[C@@H](C)N([C@H](c2ccc(C(=O)N(CC)CC)cc2)c2cccc(OC)c2)C[C@H]1C,inactive,–
COCCn1c(SCc2nc3sc(C(=O)OC)c(C)c3c(=O)[nH]2)nc2ccccc21,–,0.891 µM (active)
C[C@@H]1O[C@@H](O[C@H]2C[C@@H](O)[C@]3(CO)[C@@H]4[C@@H](O)C[C@]5(C)[C@H]([C@@H]6COC(=O)C6)CC[C@@]5(O)[C@H]4CC[C@@]3(O)C2)[C@H](O)[C@H](O)[C@@H]1O,inactive,–
Oc1ccc2c3c1O[C@H]1c4c(c5ccccc5n4Cc4ccccc4)C[C@]4(O)[C@H](C2)N(CC2CC2)CC[C@@]314,inactive,–
CC[N@+]1(C)CCC[C@@H](OC(=O)C(O)(c2ccccc2)c2ccccc2)C1,-7.68% [at 25.6 µM] (inactive),–
C=CCN1C[C@H](C)N([C@H](c2ccc(C(=O)N(CC)CC)cc2)c2cccc(O)c2)C[C@H]1C,–,3.98 µM (active)
Cc1nc2sccc2c(=O)n1-c1ccccc1Cl,inactive,–
C[N+](C)(C)CCCCCC[N+](C)(C)C,inactive,–
c1ccc2c([C@@H]3CCN(CCN4CCOCC4)C3)c[nH]c2c1,-7.99% [at 11.4 µM] (inactive),–
Cc1nc2ccccc2cc1C[N+]12CN3CN(CN(C3)C1)C2,18.3% [at 11.4 µM] (inactive),–
CC(C)N[C@@H](C)Cc1ccc(I)cc1,inactive,–
C=CCN1C[C@H](C)N([C@H](c2ccc(C(=O)N(CC)CC)cc2)c2cccc(OC)c2)C[C@H]1C,inactive,–
N[C@H](CCCP(=O)(O)O)C(=O)O,inactive,–
CCCCN1C(=O)C(C2c3ccccc3C(=O)N2Cc2ccccc2)C(=O)NC1=S (stereo not given),–,2 µM (active)
c1cc(CN2CCC3(CCNCC3)CC2)ccn1,inactive,–
N#Cc1ccc(CN2CCC3(CC2)CCN(C(=O)Oc2ccccc2)CC3)cc1,inactive,–
CC[C@]1(C2=NCCN2)Cc2ccccc2O1,inactive,–
O=c1[nH]oc2c1CCNC2,inactive,–
C=CCN1CCC2(C)c3cc(O)ccc3C[C@H]1[C@H]2C,inactive,–
C[C@H](CN(C)C)C(C#N)(c1ccccc1)c1ccccc1,-0.348% [at 11.4 µM] (inactive),–
C=CCN1CC[C@@]23c4c5ccc(O)c4O[C@H]2/C(=N\N=C2/CC[C@@]4(O)[C@H]6Cc7ccc(O)c8c7[C@@]4(CCN6CC=C)[C@@H]2O8)CC[C@]3(O)[C@@H]1C5,inactive,–
CNC[C@H](O)c1ccc(OC(=O)C(C)(C)C)c(OC(=O)C(C)(C)C)c1,14.3% [at 25.6 µM] (inactive),–
CC1=NN(c2ccccc2)C(=O)[C@@H]1N=Nc1ccc([As](=O)(O)O)c(O)c1,–,3.16 µM (active)
O=C(O)CP(=O)(O)c1ccc(Cl)cc1,inactive,–
NNC(N)=O,inactive,–
CN1C(=O)C(=Cc2ccccc2Oc2ccc(Cl)c(F)c2)C(=O)N(C)C1=O,–,6.31 µM (active)
C[C@]12CC[C@H]3c4ccc(O)cc4CC[C@@H]3[C@H]1CC[C@@H]2OC(=O)CCc1ccccc1,-8.07% [at 11.4 µM] (inactive),–
N[C@@]1(C(=O)O)CC[C@H](C(=O)O)C1,inactive,–
